Assay outcomes as filed in PubChem.
The list is not random: actives were taken first. Their share in the collection is about 11%.
JMJD2A Tudor inh = qHTS Assay for Inhibitors of JMJD2A-Tudor Domain; AlphaScreen JMJD2A-Tudor / H3K4me3 peptide binding; Potency, µM (titrated, usually from 114 µM), hits mostly inhibitors; 390,000 compounds, 4.4% hits; AID 504339, 2011; further: nearly all actives have a fitted effect of over 50% in size
L3MBTL1 block = qHTS Assay for the Inhibitors of L3MBTL1; AID 485360, 2010; 230,000 compounds, 0.66% hits; Lethal(3)malignant brain tumor-like protein 1 (Homo sapiens), Q9Y468; Potency, µM (top dose mostly 57.1 µM), most hits filed as inhibitors; AlphaScreen L3MBTL1–H3K9me1 peptide binding; further: nearly all actives have a fitted effect of over 60% in size
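L3MBTL1 (50 nM) pre-complexed 30 min with biotinylated H3(1-15)K9me1 peptide (75 nM), then compounds added for 30 min at room temperature; AlphaScreen streptavidin donor/nickel chelate acceptor beads (10 ug/mL final) read after 30 min dark incubation.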
PI5P4K alpha inh = qHTS for Inhibitors of phosphatidylinositol 5-phosphate 4-kinase (PI5P4K). max response, %. 330,000 compounds, 1.2% hits. PI5P4Kalpha enzyme, ADP-Glo luminescence, 60 min; hits give low values; active means max response of -50% or lower; inconclusive means between -30% and -50%; inactive means -30% or higher; further: value at the top dose of about 77 µM
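Luminescence from ADP-Glo served as readout of PI5P4Kalpha activity in a qHTS format. Reaction: enzyme, substrate, compound, ATP at 5 microM final, 60 min at RT.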
BAZ2B inh = qHTS Assay for Inhibitors of BAZ2B; AlphaScreen BAZ2B-H3K14Ac peptide displacement; Potency, µM (titrated, usually from 114 µM), most hits filed as inhibitors; 360,000 compounds, 4.4% hits; further: nearly all actives have a fitted effect of over 60% in size
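In this displacement format the biotinylated H3(5-23) peptide acetylated at Lys14 serves as ligand at 50 nM, with BAZ2B at 50 nM in PBS pH 7.4 containing 0.01% Tween-20. Donor and acceptor beads are 10 ug/mL final.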
G9a inh = qHTS Assay for Inhibitors of Histone Lysine Methyltransferase G9a; Histone-lysine N-methyltransferase EHMT2 (Homo sapiens), Q96KQ7; G9a H3K9 monomethylation, AlphaScreen, 2 h; Potency, µM (titrated, usually from 102 µM), usual class: inhibitors; 350,000 compounds, 8.8% hits; AID 504332, 2011; further: nearly all actives have a fitted effect of over 75% in size
Target sequence (Q96KQ7 913-1193 limits assumed): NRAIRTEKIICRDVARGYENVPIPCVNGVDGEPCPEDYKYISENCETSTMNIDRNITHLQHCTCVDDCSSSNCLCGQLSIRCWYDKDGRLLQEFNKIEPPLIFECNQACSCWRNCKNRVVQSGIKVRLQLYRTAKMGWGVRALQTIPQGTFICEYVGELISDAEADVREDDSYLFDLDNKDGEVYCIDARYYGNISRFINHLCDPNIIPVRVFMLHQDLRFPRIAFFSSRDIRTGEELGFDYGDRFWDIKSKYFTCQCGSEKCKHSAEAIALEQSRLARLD
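Chemiluminescent proximity detection of H3K9 monomethylation, read after 10 min bead incubation in the dark. Reaction: 20 nM G9a, 500 nM biotin-H3K9 peptide, 20 uM SAM cofactor, 2 h, room temperature, following 15 min enzyme-compound preincubation.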
HP1b chromo inh = HTS for Inhibitors of HP1-beta Chromodomain Interactions with Methylated Histone Tails; Chromobox protein homolog 1 (Homo sapiens), P83916; AlphaScreen HP1-beta / biotin-H3K9me3 peptide binding; Potency, µM (titrated, usually from 114 µM), actives largely listed as inhibitors; 390,000 compounds, 0.56% hits; AID 540317, 2011; further: nearly all actives have a fitted effect of over 70% in size
Target sequence (P83916 whole entry, looked up): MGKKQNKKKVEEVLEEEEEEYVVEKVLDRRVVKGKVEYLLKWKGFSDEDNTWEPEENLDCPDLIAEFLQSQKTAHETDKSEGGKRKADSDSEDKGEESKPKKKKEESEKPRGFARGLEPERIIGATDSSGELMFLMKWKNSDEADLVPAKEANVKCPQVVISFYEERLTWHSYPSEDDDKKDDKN
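AlphaScreen: HP1-beta (50 nM) preformed 30 min with biotin-H3(1-18)K9me3 peptide (50 nM) in PBS pH 7.4, 0.01% Tween-20. Compound added for 30 min at RT, then streptavidin donor/nickel chelate acceptor beads (10 ug/mL) for 30 min.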
Hits are given with their value; i = inactive; ? = inconclusive; nt = no result given; [ ] = remark or other dose. Unless noted, the call rests on the fitted dose curve; in most records, active means well fitted inhibition curve with a large enough effect; inconclusive means small, poorly fitted or top-dose-only effect; inactive means no such curve, though single readings can be large or run the other way.

SMILES	JMJD2A Tudor inh	L3MBTL1 block	PI5P4K alpha inh	BAZ2B inh	G9a inh	HP1b chromo inh
COc1ccccc1-c1nc(C#N)c(N2CC(C)CC(C)C2)o1 (centres undefined)	i	i	i	?	?	i
C/C(N)=C(/C#N)C(=O)CSc1nc2ccc(C)cc2[nH]1	i	i	nt	i	16µM	i
O=C(NCc1ccccc1F)C(=O)NCC(c1ccc2c(c1)OCO2)N1CCOCC1 (centres undefined)	?	nt	nt	i	i	i
Clc1cccc(Cl)c1/C=C/c1nc2ccccc2[nH]1	i	i	nt	i	i	i
CC[N+]1(C)CC2CCC(C)(C1)C2(C)C (centres undefined)	32µM	nt	i	i	?	i
Cc1ccc(-c2ccc(/C=N/N3C(=O)C4C5C=CC(CC5)C4C3=O)o2)c([N+](=O)[O-])c1 (centres undefined)	i	nt	nt	?	45µM	i
Cc1cc(NC(=O)c2cccc(S(=O)(=O)N3CCCCCC3)c2)n(-c2ccccn2)n1	?	i	i	i	i	i
CCOC(=O)c1c(CN2CCN(c3ccccc3)CC2)oc2cc(Br)c(O)cc12	50µM	nt	i	?	50µM	i
O=C1C=CC2(O[C@H](c3ccccc3)[C@@H](c3ccccc3)O2)[C@H](Sc2ccccc2O)C1	79µM	nt	i	nt	nt	?
Cc1cc(C)cc(-n2c(SCC(=O)N3CCC(C)CC3)nc3c([nH]c4ccccc43)c2=O)c1	i	nt	nt	i	i	i
Cc1ccc(/C=C/S(=O)(=O)NCC(=O)OCC(=O)Nc2c(F)cccc2F)cc1	i	i	i	i	20µM	i
Cc1ccc(NC(=O)Cn2c(=O)n(Cc3ccccc3)c(=O)c3c(C)c(C)sc32)c(C)c1	i	nt	nt	i	i	i
CN(C)c1ccc(C(CNS(=O)(=O)c2ccc(Cl)cc2)N2CCOCC2)cc1 (centres undefined)	?	nt	nt	40µM	?	i
Cc1c2ccccc2nc2ccccc12	i	nt	i	nt	nt	i
CC(C)(C)NC(=S)N/N=C\c1ccc(-c2ccc([N+](=O)[O-])cc2)o1	?	i	i	?	i	i
CC(=O)NC(CC(=O)NCCN1C(=O)S/C(=C\c2ccccc2)C1=O)c1ccccc1 (centres undefined)	i	i	i	i	56.2µM	i
CC1=C(C(=O)OC(C)C)C(c2ccc(Cl)cc2)n2c(s/c(=C\c3ccc(OCC(=O)O)cc3)c2=O)=N1 (centres undefined)	?	i	i	45µM	?	?
CCOC(=O)c1ccc(-n2c(N)c(C(=O)OC)c3nc4ccccc4nc32)cc1	i	nt	nt	i	i	i
COc1ccc(NC(=O)C2CCN(S(=O)(=O)c3c(C)noc3/C=C/c3ccco3)CC2)cc1	10µM	nt	nt	nt	i	i
COc1ccc(NC(=O)CNc2cc(S(=O)(=O)N3CCOCC3)ccc2NCC2CCCO2)cc1 (centres undefined)	i	i	i	nt	6.31µM	i
COC(=O)c1cc(-c2ccc3c(c2)OCO3)nc2ccccc12	i	i	i	i	i	i
COc1ccccc1N1CCN(c2nc3ccc(C)cc3n3nnnc23)CC1	i	nt	nt	i	?	i
CC(NC(=O)CCC(=O)NC(C)C1COc2ccccc2O1)C1COc2ccccc2O1 (centres undefined)	i	i	i	i	i	i
CCCOc1ccc(N2C(=O)CC(NCCNc3ccc(S(=O)(=O)CC)cc3)C2=O)cc1 (centres undefined)	i	i	i	i	?	i
CCCOc1cccc(C2C(C(=O)c3ccc(C)o3)=C(O)C(=O)N2c2nc(C)c(C(C)=O)s2)c1 (centres undefined)	i	nt	i	56.2µM	15.8µM	i
SMILES	JMJD2A Tudor inh	L3MBTL1 block	PI5P4K alpha inh	BAZ2B inh	G9a inh	HP1b chromo inh
Cc1ccccc1OCC(=O)OC(C)CN1CCN(C)CC1 (centres undefined)	?	i	nt	?	50µM	i
CCN(CC)CCN(C(=O)c1ccc2ncsc2c1)c1nc2cc3c(cc2s1)OCO3	50.1µM	nt	?	39.8µM	nt	i
CN(C(=O)c1ccncc1)c1nnc(-c2cccnc2)s1	i	nt	i	i	i	i
Cc1ccc(Sc2ccc(N3CCCC(C(=O)Nc4ccc(Br)cc4)C3)nn2)cc1 (centres undefined)	i	nt	nt	i	i	i
Cc1ccc(C)c(NC(=O)CNC(=O)N2CC(=O)Nc3ccccc32)c1	i	nt	i	i	i	i
COC(=O)c1sccc1S(=O)(=O)N1CCN(c2ccccc2OC)CC1	i	nt	nt	i	i	i
